Results taken from PubChem BioAssay AID1159580 (chemical genetic matrix, 2015).
In all, about 5,500 compounds went through this assay and about 2,000 (36%) were called active. Another 18% or so got no clear call; they are omitted. No stated cut-off is given here; in the data, active means normalized growth mostly below about 0.91 (no sharp cut-off); inconclusive means no clear call, values can overlap the other calls; inactive means mostly above about 0.92. The list shows a part of the results.

Assay: chemical genetic growth profiling, strain panel (AID 1159580);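 further: tested at 20 µM; growth read once vehicle control cultures reached saturation at 30 °C; 1 = growth at the plate median or of vehicle wells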
Conditions: S. cerevisiae deletion strains, growth OD

Measured: normalized growth

O=C(O)/C=C/C(=O)O
inactive: locus YAL040C, strain CLN3, stronger effect = lower value 1.02 | locus YCL061C, strain MRC1 (second series), stronger effect = lower value 1.01 | locus YDR363W, strain ESC2, stronger effect = lower value 1.01 | locus YER002W, strain NOP16, stronger effect = lower value 1.04 | locus YJR075W, strain HOC1, stronger effect = lower value 1.01 | locus YNL128W, strain TEP1, stronger effect = lower value 1.01 | locus YNL175C, strain NOP13, stronger effect = lower value 1.01 | locus YNL197C, strain WHI3, stronger effect = lower value 1 | locus YNL224C, strain SQS1, stronger effect = lower value 1 | locus YNL322C, strain KRE1, stronger effect = lower value 1.02 | locus YOR083W, strain WHI5 (second series), stronger effect = lower value 1 | locus YPL055C, strain LGE1, stronger effect = lower value 1.02
